APEX1 inh: qHTS Assay for Inhibitors of the Human Apurinic/apyrimidinic Endonuclease 1 (APE1) | 0.35% of 350,000 active | recombinant APE1, TAMRA/BHQ-2 abasic DNA cleavage fluorescence | Potency, µM (doses to about 65.8 µM), without a hit: at the top dose activity change, negative = inhibition, actives largely listed as inhibitors;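 note: potency is the fitted concentration of half-maximal effect; plate controls were vehicle for no effect and reference inhibitor for full effect; nearly all actives have a fitted effect of over 55% in size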
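Step 1: APE1 (0.75 nM) with compound, 15 min RT. Step 2: add 50 nM fluorophore/quencher THF duplex. Step 3: three fluorescence reads 60 s apart (525/598 nm); read 3 minus read 1 = reaction progress.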
Pol kappa inh-1: qHTS for Inhibitors of Polymerase Kappa. DNA polymerase kappa (Homo sapiens), Q9UBT6. purified Pol kappa, fluorescent DNA synthesis assay, 10 min. Potency, µM (highest dose often 107 µM), inactives show top-dose activity, negative = inhibition, hits mostly inhibitors. 0.53% of 400,000 active. AID 588579, 2011; note: potency is the fitted concentration of half-maximal effect; % is set by controls: 0 for no effect and ±100 for the full control effect
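Readout: fluorescence, taken kinetically at 0 and 10 min. Conditions: 10 nM Pol kappa, 15 min RT compound preincubation, 50 nM substrate final. Controls: enzyme-free buffer wells.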
POLI inh: qHTS for Inhibitors of Polymerase Iota; Potency, µM (titrated, usually from 115 µM), inactives show at the highest dose activity, negative = inhibition, actives largely listed as inhibitors; Pol iota fluorescent replication assay, 10 min; DNA polymerase iota (Homo sapiens), Q9UNA4; 1% of 390,000 active; note: potency is the fitted concentration of half-maximal effect
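Fluorescent replication assay read twice, at 0 min and 10 min after adding 50 nM (final) substrate. Enzyme (10 nM) and compounds were first incubated 15 min at room temperature; enzyme-free buffer wells were negative controls.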
Pol beta inh: qHTS Assay for Inhibitors of DNA Polymerase Beta; Pol beta primer extension/strand displacement, fluorescence kinetic; 1.3% of 340,000 active; P06746; Potency, µM (titrated, usually from 114 µM), without a hit: at the top dose activity change, negative = inhibition, hits mostly inhibitors; AID 485314, 2010; note: potency is the fitted concentration of half-maximal effect; % is set by controls: 0 for no effect and ±100 for the full control effect
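Preincubation: enzyme (10 nM) with compound, 15 min, RT. Reaction: substrate added to 50 nM final. Reads: 0 and 10 min. Analysis: normalized, Hill fit.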
Pol eta inh-1: qHTS for Inhibitors of Polymerase Eta | recombinant Pol eta, fluorescent DNA replication assay | Potency, µM (highest dose often 114 µM), for the others: at the highest dose activity change, negative = inhibition, usual class: inhibitors | 1.2% of 390,000 active; note: potency is the fitted concentration of half-maximal effect; % is set by controls: 0 for no effect and ±100 for the full control effect
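Pol eta at 10 nM preincubated with compounds 15 min at room temperature; reaction started with fluorescent substrate (50 nM final) and read kinetically at 0 and 10 min.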
L3MBTL1 block: qHTS Assay for the Inhibitors of L3MBTL1; 0.66% of 230,000 active; Lethal(3)malignant brain tumor-like protein 1 (Homo sapiens), Q9Y468; Potency, µM (top dose mostly 57.1 µM), for the others: top-dose activity, negative = inhibition, hits mostly inhibitors; AlphaScreen L3MBTL1–H3K9me1 peptide binding; note: potency is the fitted concentration of half-maximal effect; % is set by controls: 0 for no effect and ±100 for the full control effect; nearly all actives have a fitted effect of over 60% in size
Target sequence (Q9Y468 whole entry, looked up): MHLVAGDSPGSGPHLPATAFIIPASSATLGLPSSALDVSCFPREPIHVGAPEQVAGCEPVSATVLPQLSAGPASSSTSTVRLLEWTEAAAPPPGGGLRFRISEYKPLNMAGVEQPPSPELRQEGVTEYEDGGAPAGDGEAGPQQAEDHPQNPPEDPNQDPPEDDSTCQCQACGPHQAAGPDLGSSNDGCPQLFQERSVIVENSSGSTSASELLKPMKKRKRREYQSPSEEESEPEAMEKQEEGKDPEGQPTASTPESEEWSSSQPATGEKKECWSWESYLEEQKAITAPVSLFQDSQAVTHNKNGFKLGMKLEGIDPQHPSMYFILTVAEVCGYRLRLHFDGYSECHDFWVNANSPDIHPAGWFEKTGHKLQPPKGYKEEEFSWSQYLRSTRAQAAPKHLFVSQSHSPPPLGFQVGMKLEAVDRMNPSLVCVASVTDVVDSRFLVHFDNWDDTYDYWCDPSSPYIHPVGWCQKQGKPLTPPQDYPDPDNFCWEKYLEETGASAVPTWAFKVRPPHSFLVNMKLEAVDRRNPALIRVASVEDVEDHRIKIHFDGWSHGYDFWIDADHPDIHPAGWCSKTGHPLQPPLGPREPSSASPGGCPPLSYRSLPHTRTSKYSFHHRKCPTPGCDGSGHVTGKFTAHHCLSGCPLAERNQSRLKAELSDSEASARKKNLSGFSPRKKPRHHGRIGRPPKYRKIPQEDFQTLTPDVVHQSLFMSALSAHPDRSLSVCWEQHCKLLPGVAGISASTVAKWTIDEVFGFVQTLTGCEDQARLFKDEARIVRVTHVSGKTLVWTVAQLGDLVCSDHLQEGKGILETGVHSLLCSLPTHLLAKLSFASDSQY
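Read-out is AlphaScreen signal from streptavidin donor and nickel chelate acceptor beads (10 ug/mL final each) bridging L3MBTL1 (50 nM) and biotinylated K9-monomethylated H3(1-15) peptide (75 nM), after 30 min compound exposure at room temperature.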
GALK confirm: Confirmation Assay for Inhibitors of Human Galactokinase (GALK); AID 2015, 2009; Potency, µM (series often up to 115 µM), without a hit: at the highest dose activity, negative = inhibition, usual class: inhibitors; 70% of 150 active; purified GALK, Kinase-Glo ATP depletion luminescence; shares compounds with Pol eta inh-1
Redox cycling: Confirmatory Assay for Inhibitors of Human Galactokinase (GALK): Phenol-HRP redox assay counterscreen. shares compounds with Pol eta inh-1. Phenol red-HRP H2O2 redox cycling, absorbance 600 nm. Potency, µM (highest dose often 115 µM), for inactives: at the top dose activity change, negative = H2O2 signal, hits mostly inhibitors. 40% of 150 active
HEK293 viability: Secondary Assay for Inhibitors of Human Galactokinase (GALK): HEK-293 Cell Viability Assay | shares compounds with Pol eta inh-1 | HEK-293 viability, ATP luminescence (CellTiter-Glo), 24/48 h | Potency, µM (series often up to 46.1 µM), for inactives: at the top dose activity change, negative = cytotoxicity, hits mostly inhibitors | 10% of 170 active; note: potency is the fitted concentration of half-maximal effect; % is set by controls: 0 for no effect and ±100 for the full control effect
Pol kappa inh-2: qHTS for Inhibitors of Polymerase Kappa: Confirmatory Assay for Cherry-picked Compounds. shares compounds with Pol eta inh-1. purified Pol-kappa, fluorescent strand-displacement substrate. Potency, µM, most hits filed as inhibitors. 76% of 920 active; note: potency is the fitted concentration of half-maximal effect
Pol eta inh-2: qHTS for Inhibitors of Polymerase Eta: Confirmatory Assay for Cherry-picked Compounds; shares compounds with Pol eta inh-1; Pol eta primer extension, TAMRA/BHQ fluorescence, 10 min; Potency, µM, usual class: inhibitors; 64% of 2,600 active; AID 720502, 2013; note: potency is the fitted concentration of half-maximal effect
The depositor's hits bear a star; u = inconclusive; x = not tested or not shown; ! = not active in a repeat; [ ] = remark or other dose. The list is not random: actives were taken first. Their share in the collection is about 2.5%. Calls come from the whole dose curve; as a rule, active = well fitted curve in the direction sought with a large enough effect; inconclusive = small, poorly fitted or top-dose-only effect, or another doubt; inactive = no such curve, though single readings can be large; an effect the other way counts as inactive or inconclusive.

SMILES | APEX1 inh | Pol kappa inh-1 | POLI inh | Pol beta inh | Pol eta inh-1 | L3MBTL1 block | Pol eta inh-2 | others
N#CC(C#N)=Cc1ccc(C=C(C#N)C#N)cc1 | 3% | -37% | u | u | 45µM* | -10% | u
Clc1cccc(Cl)c1 | -3% | x | x | x | x | x | x
Clc1ccc(C(c2ccc(Cl)cc2)C(Cl)Cl)cc1 | 2% | x | x | x | x | x | x
C=CCN1C(=O)/C(=C/c2ccc(Br)s2)C(=O)NC1=S | 32% | 79µM* | 18µM* | u | 20µM* | -10% | u
NC1CCC(CC2CCC(N)CC2)CC1 (configuration not stated) | 18% | x | x | x | x | x | x
CCc1ccc(N2C(=O)NC(=O)/C(=C\c3cc(C)n(-c4cc(C(=O)O)cc(C(=O)O)c4)c3C)C2=O)cc1 | -26% | u | 20µM* | 11µM* | 14µM* | x | 30* | Pol kappa inh-2=12*
O=C(O)CC1OCC=C2CN3CCC45C6=CC(=O)C(=O)C([N+](=O)[O-])=C6NC4C1C2CC35 (configuration not stated) | -4% | 40µM* | 1.8µM*! | u | 5µM* | 25µM* | x | GALK confirm=11µM*;Redox cycling=5.3µM*;HEK293 viability=-1%
CCOP(=S)(OCC)SCSC(C)(C)C | 0% | x | x | x | x | x | x
COCOC1CCC2C3CCC4=CC(=O)CCC4=C3C=CC12C (configuration not stated) | x | u | 28µM* | x | u | x | u
O=Cc1ccc2c(c1)OCO2 | 1% | x | x | x | x | x | x
CCn1ncc(-c2ccnc3cc(C(=O)O)nn23)c1C | -4% | -20% | 35µM* | u | 25µM* | 16µM* | u
CC(C)c1ccc(NC(=O)C2CCC(CNS(=O)(=O)c3ccc4c(c3)CCCC(=O)N4)CC2)cc1 (configuration not stated) | x | 19% | u | 14% | -12% | x | x
C=CCOC(=O)C1C(C(=O)O)C2(Cl)C(Cl)=C(Cl)C1(Cl)C2(Cl)Cl (configuration not stated) | x | -12% | u | x | -21% | x | x
CC(C)Br | 4% | x | x | x | x | x | x
Cc1cc(C=C2C(=O)N(C)C(=O)N(C)C2=O)c(C)n1-c1ccccc1 | -5% | -7%[60.1 µM] | -1% | 3% | 12% | x | x
OCCBr | 2% | x | x | x | x | x | x
Cc1ccc(N2C(=O)NC(=O)/C(=C\c3ccoc3)C2=O)cc1 | u | u | 32µM* | u | 50µM* | u | 48*
COc1ccc(OC)c(N2C(=O)CC(=O)NC2=O)c1 | -2% | u | u | -12% | -4% | x | x
O=C(O)CC1OCC=C2CN3CCC45c6ccccc6NC4C1C2CC35 (configuration not stated) | -2% | -28% | u | -25% | 8% | x | x
O=C(O)C1C(C(=O)O)C2(Cl)C(Cl)=C(Cl)C1(Cl)C2(Cl)Cl (configuration not stated) | 9% | 79µM* | 45µM* | x | -6% | -3% | u
CC1(O)CCC2C3CCC4=CC(=O)CCC4=C3C=CC21C (configuration not stated) | x | 4% | 24% | x | 2% | x | x
Cc1ccc(N2C(=O)NC(=O)/C(=C\c3cc(C)n(-c4ccc(C(=O)O)cc4)c3C)C2=O)cc1 | 2% | u | 25µM* | u | 35µM* | x | u
CCn1nc(-c2ccccc2)nc2c(=O)n(C)c(=O)nc1-2 | u | -8% | -103% | u | 0.79µM* | 0.71µM* | x | GALK confirm=0.6µM*;Redox cycling=0.67µM*;HEK293 viability=u
CCc1ccc(N2C(=O)NC(=O)/C(=C/c3ccsc3)C2=O)cc1 | 2% | x | x | 14% | x | x | x
C=CCN1C(=O)/C(=C/c2ccc3c(c2)CCCN3CCC)C(=O)NC1=S | -11% | u | u | u | 71µM* | -15% | 67*
SMILES | APEX1 inh | Pol kappa inh-1 | POLI inh | Pol beta inh | Pol eta inh-1 | L3MBTL1 block | Pol eta inh-2 | others
CCn1c(C)cc(/C=C2\C(=O)NC(=O)N(c3ccccc3C)C2=O)c1C | 0% | -6%[60.1 µM] | 0% | 2% | 5% | -14% | x
CC(C)(C)N1C(=O)NC(=O)/C(=C\c2ccc3c(c2)CCN3CCCCl)C1=O | -19% | -33% | u | u | u | x | x
O=c1oc2ccccc2c(O)c1C(c1ccc([N+](=O)[O-])cc1)c1c(O)c2ccccc2oc1=O | u | u | u | 50µM* | 20µM* | u | x | GALK confirm=27µM*;Redox cycling=5%;HEK293 viability=-2%
COc1ccc(OC)c(N2C(=O)NC(=O)/C(=C/c3ccc([N+](=O)[O-])s3)C2=O)c1 | u | 25µM* | u | 13µM* | 20µM* | x | 30* | Pol kappa inh-2=30*
ClCC(Cl)CCl | 5% | x | x | x | x | x | x
[O-][Cl+]O | 0% | x | x | x | x | x | x
CN1C(=O)/C(=C/c2ccc(Cl)s2)C(=O)NC1=S | -9% | -24% | u | 4% | u | 4% | x
Cn1nc(-c2ccccc2)nc2c(=O)n(C)c(=O)nc1-2 | x | -15% | -92% | x | x | x | x
O=C(c1ccc2c(c1)N(Cc1cccc(F)c1)C(=O)c1ccccc1S2)N1CCC2(CC1)OCCO2 | x | -5%[60.1 µM] | -18% | 22µM* | u | x | u | Pol kappa inh-2=u
C(CCOCC1CO1)COCC1CO1 (configuration not stated) | 2% | x | x | x | x | x | x
